# Laboratory results reported in the supplement of paper PMC8728848.
# Shown is part of a subset that was picked to be rich in the strongest signals.
# B1: InvD YPIII (Yersinia pseudotuberculosis), B1JSC0 (protein)
# chain: MIKYFSFFKKPEPIVGILPNRQSHHILPTHIRRVAWGTLLLQLFIPLSVSFSPAIAAMKASKADTMVSYSSTEPYVLGSGETVAMVAKKYGITVDELKKINIYRTFSRPFTALTTGDEIDIPRKASPFSVDNNKDNRLSVENTLAGHAVAGATALSNGDVAKSGERMVRSAASNEFNNSAQQWLSQFGTARVQLNINDDFHLDGSAADVLIPLYDNEKSILFTQLGARNKDSRNTVNMGAGVRTFQGNWMYGANTFFDNDLTGKNRRIGVGAEAWTDYLKLSANNYFGITDWHQSRDFIDYNERPANGYDLRAEAYLPSYPQLGGKAMYEKYRGDDVALFGKDNRQKNPHAITAGVNYTPIPLVTIGAEHRAGKGGQNDSNINFQLNYRLGETWQSHIDPSAVAASRTLAGSRYDLVERNNHIVLDYQKQNLVRLSLPDSLAGDPFSQLSVTAQVTATHGLERIDWQSAELMAAGGVLKQTSKNGLEITLPEYQMNRTGGNSYILNAIAYDTQGNASSQASMLITVNAQKINIANSTLVAVPINIEANNSDTSVVTLTLKDDNNIPVTGQDVTFLSPLGTLSAMTDSGNGVYTATLTAGTVSGTTAVSSNINGSALDMTPATVTLNGNSGELSITHSMLVAAPVNIEANGSDTSVVTLTLRDSNNNPVTGQTVTFAGTLGTLGAVTEGSSGVYTATLTAGIMVGTSSITASVNSTALGVTPATVTLNGDSGNLSTTNSTLVAAPVNIEANSSDTSVVTLTLRDNNNNPVTGQTVVFTSTLGTLGNVTEQASGVYTATLTAGTVSGVASLSVSVGGNALGVTPATVTLNGDSGNLSTTNSTLVAAPVNIEANSSDTSVVTLTLRDNNNNPVTGQTVNFAGTLGTLGTVSEGSSGVYTTTLTAGTVAGVASLSVNVGGNALGVTPATVTLNGNSGNLSATNSTLVAAPVNIEANSSDTSVVTLTLRDNNNNPVTGQTVAFTSTLGTLGNVTEQASGVYTATLTAGTVSGVASLSVSVNSNALGVTPATVTLNGDSGNLSTTNSTLVAAPVNIEANSSDTSVVTLTLRDNNNNPVTGQTVAFTSTLGTLGNVTEQASGLYTATLTAGTVSGVASLSVNVGGNALGVTPATVTLNGDSGNLSATNSTLVAAPVNIEANSSDTSVVTLTLRDNNNNPVTGQTVAFTSTLGTLGNVTEQASGLYTATLTAGTVSGVASLSVNVGGTALGVTPATVTLNGDSGNLSTTNSTLVAAPVNIEANSSDTSVVTLTLRDNNNNPVTGQTVAFTSTLGTLGNVTEQASGLYTATLTAGTVSGVASLSVSVNSTALGVTPATVTLNGDSGNLSTTNSTLVAAPVNIEANSSDTSVVTLTLRDNNNNPVTGQTVAFTSTLGTLGNVTEQASGVYTATLTAGTVAGVASLSVNVGGNALGVTPATVTLNGDSGNLSTTNSTLVAAPVNIEANSSDTSVVTLTLRDNNNNPVTGQTVAFTSTLGTLGNVTEQASGVYTATLTAGTVSGVASLSVSVGSSALGVTPATVTLNGDSGNLSTTNSTLVAAPVNIEANNSDTSVVTLTLRDNNNNPVTGQTVAFTSTLGTLGNVTEQASGVYTATLTAGTVSGVASLSVSVNSNALGVTPATVTLNGDSGNLSTTNSTLVAAPVNIEANSSDTSVVTLTLRDNNNNPVTGQTVVFTSTLGTLGNVTEQASGLYTATLTAGTVSGVASLSVSVGGNALGVTGNITLAPGALDAARSILAVNKPSINADDRIGSTITFTAQDAQGNAITGLDIAFMTDLENSQIMTLVDHNDGTYTANINGTQTGIANIAVQSSGATIAGLAATMVTITPGAWNTTQATPVMTVALPITTCQSSSGVYKRYYIGIVTHELYDNYGNEISGILTYNLGAGRYTTVTSQNSSVSGSNGLTRRSNSPVSHFILTSDAYTSQAACYAERIANVNVTITVTAITDDFKTSAVNKVFILGTGSN
# How the values were obtained:
# Experiment in all cases: glycan array binding signal (z-score within array); higher = stronger binding
# Conditions in all cases: glycan notation: IUPAC condensed, linker removed
# [1] = biological target: Fuc(a1-2)Gal(b1-3)GlcNAc(b1-2)Man(a1-3)[Fuc(a1-2)Gal(b1-3)GlcNAc(b1-2)Man(a1-6)]Man(b1-4)GlcNAc(b1-4)GlcNAc
# Procedure, shortened: (§1)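 Glycan array data came from 3228 arrays in the Consortium for Functional Glycomics database, and only arrays with an available protein sequence were kept. Glycan names were put into IUPAC-condensed notation, and columns mapping to the same glycan were averaged. The binding signal is a within-array Z-score, averaged across arrays of one protein sequence run at different concentrations or buffers and across linkers. A negative Z-score can be read as non-binding.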
# [2] = biological target: Fuc(a1-2)Gal(b1-4)Fuc(a1-3)]GlcNAc(b1-2)Man(a1-3)[Fuc(a1-2)Gal(b1-4)[Fuc(a1-3)]GlcNAc(b1-2)Man(a1-6)]Man(b1-4)GlcNAc(b1-4)GlcNAc
# Procedure, shortened: as §1
# Fuc(a1-2)Gal(b1-4)GlcNAc = biological target: Fuc(a1-2)Gal(b1-4)GlcNAc
# Procedure, shortened: as §1
# [3] = biological target: Fuc(a1-2)Gal(b1-4)GlcNAc(b1-2)Man(a1-3)[Fuc(a1-2)Gal(b1-4)GlcNAc(b1-2)Man(a1-6)]Man(b1-4)GlcNAc(b1-4)[Fuc(a1-6)]GlcNAc
# Procedure, shortened: as §1
# [4] = biological target: Fuc(a1-2)Gal(b1-4)GlcNAc(b1-3)Gal(b1-4)GlcNAc(b1-2)Man(a1-3)[Fuc(a1-2)Gal(b1-4)GlcNAc(b1-3)Gal(b1-4)GlcNAc(b1-2)Man(a1-6)]Man(b1-4)GlcNAc(b1-4)GlcNAc
# Procedure, shortened: as §1
# [5] = biological target: Fuc(a1-2)[Gal(a1-3)]Gal(b1-3)GlcNAc(b1-2)Man(a1-3)[Fuc(a1-2)[Gal(a1-3)]Gal(b1-3)GlcNAc(b1-2)Man(a1-6)]Man(b1-4)GlcNAc(b1-4)GlcNAc
# Procedure, shortened: as §1
# [6] = biological target: Fuc(a1-2)[Gal(a1-3)]Gal(b1-3)GlcNAc(b1-6)GalNAc
# Procedure, shortened: as §1
# [7] = biological target: Fuc(a1-2)[Gal(a1-3)]Gal(b1-4)Glc
# Procedure, shortened: as §1
# [8] = biological target: Fuc(a1-2)[GalNAc(a1-3)]Gal(b1-4)GlcNAc(b1-2)Man(a1-3)[Fuc(a1-2)[GalNAc(a1-3)]Gal(b1-4)GlcNAc(b1-2)Man(a1-6)]Man(b1-4)GlcNAc(b1-4)[Fuc(a1-6)]GlcNAc
# Procedure, shortened: as §1
# [9] = biological target: Fuc(a1-2)[GalNAc(a1-3)]Gal(b1-4)GlcNAc(b1-3)GalNAc
# Procedure, shortened: as §1
# [10] = biological target: Fuc(a1-2)[GalNAc(b1-3)]Gal
# Procedure, shortened: as §1
# [11] = biological target: Fuc(a1-3)[Gal(b1-4)]GlcNAc(b1-2)Man(a1-3)[Fuc(a1-3)[Gal(b1-4)]GlcNAc(b1-2)Man(a1-6)]Man(b1-4)GlcNAc(b1-4)[Fuc(a1-6)]GlcNAc
# Procedure, shortened: as §1
# [12] = biological target: Fuc(a1-3)[Gal3S(b1-4)]Glc
# Procedure, shortened: as §1
# [13] = biological target: Gal(a1-3)Gal(b1-3)GlcNAc(b1-2)Man(a1-3)[Gal(a1-3)Gal(b1-3)GlcNAc(b1-2)Man(a1-6)]Man(b1-4)GlcNAc(b1-4)GlcNAc
# Procedure, shortened: as §1
# [14] = biological target: Gal(a1-4)Gal(b1-3)GlcNAc(b1-2)Man(a1-3)[Gal(a1-4)Gal(b1-3)GlcNAc(b1-2)Man(a1-6)]Man(b1-4)GlcNAc(b1-4)GlcNAc
# Procedure, shortened: as §1
# [15] = biological target: Gal(b1-3)GalNAc(a1-3)[Fuc(a1-2)]Gal(b1-4)GlcNAc
# Procedure, shortened: as §1
# [16] = biological target: Gal(b1-3)GlcNAc(b1-3)Gal(b1-4)GlcNAc(b1-2)Man(a1-3)[Gal(b1-3)GlcNAc(b1-3)Gal(b1-4)GlcNAc(b1-2)Man(a1-6)]Man(b1-4)GlcNAc(b1-4)GlcNAc
# Procedure, shortened: as §1
# [17] = biological target: Gal(b1-3)GlcNAc(b1-3)Gal(b1-4)GlcNAc(b1-6)[Gal(b1-3)GlcNAc(b1-3)]Gal(b1-4)Glc
# Procedure, shortened: as §1
# [18] = biological target: Gal(b1-3)GlcNAc(b1-6)GalNAc
# Procedure, shortened: as §1
# [19] = biological target: Gal(b1-3)[Fuc(a1-4)]GlcNAc
# Procedure, shortened: as §1
# Gal(b1-4)Glc6S = biological target: Gal(b1-4)Glc6S
# Procedure, shortened: as §1
# [20] = biological target: Gal(b1-4)GlcNAc(b1-2)Man(a1-3)Man(b1-4)GlcNAc(b1-4)GlcNAc
# Procedure, shortened: as §1
# [21] = biological target: Gal(b1-4)GlcNAc(b1-3)Gal(b1-4)GlcNAc(b1-2)Man(a1-3)[Gal(b1-4)GlcNAc(b1-3)Gal(b1-4)GlcNAc(b1-2)Man(a1-6)]Man(b1-4)GlcNAc(b1-4)GlcNAc
# Procedure, shortened: as §1
# [22] = biological target: Gal(b1-4)GlcNAc(b1-3)Gal(b1-4)GlcNAc(b1-2)Man(a1-3)[Gal(b1-4)GlcNAc(b1-3)Gal(b1-4)GlcNAc(b1-2)Man(a1-6)]Man(b1-4)GlcNAc(b1-4)[Fuc(a1-6)]GlcNAc
# Procedure, shortened: as §1
# [23] = biological target: Gal(b1-4)GlcNAc(b1-3)Gal(b1-4)GlcNAc(b1-2)[Gal(b1-4)GlcNAc(b1-3)Gal(b1-4)GlcNAc(b1-6)]Man(a1-6)[Gal(b1-4)GlcNAc(b1-3)Gal(b1-4)GlcNAc(b1-2)Man(a1-3)]Man(b1-4)GlcNAc(b1-4)[Fuc(a1-6)]GlcNAc
# Procedure, shortened: as §1
# [24] = biological target: Gal(b1-4)GlcNAc(b1-3)Gal(b1-4)GlcNAc(b1-3)Gal(b1-4)GlcNAc(b1-2)Man(a1-3)[Gal(b1-4)GlcNAc(b1-3)Gal(b1-4)GlcNAc(b1-3)Gal(b1-4)GlcNAc(b1-2)Man(a1-6)]Man(b1-4)GlcNAc(b1-4)GlcNAc
# Procedure, shortened: as §1
# [25] = biological target: Gal(b1-4)GlcNAc(b1-3)Gal(b1-4)GlcNAc(b1-3)Gal(b1-4)GlcNAc(b1-2)[Gal(b1-4)GlcNAc(b1-3)Gal(b1-4)GlcNAc(b1-3)Gal(b1-4)GlcNAc(b1-6)]Man(a1-6)[Gal(b1-4)GlcNAc(b1-3)Gal(b1-4)GlcNAc(b1-3)Gal(b1-4)GlcNAc(b1-2)Man(a1-3)]Man(b1-4)GlcNAc(b1-4)[Fuc(a1-6)]GlcNAc
# Procedure, shortened: as §1
# [26] = biological target: Gal(b1-4)GlcNAc(b1-3)Gal(b1-4)GlcNAc(b1-3)[Gal(b1-4)GlcNAc(b1-3)Gal(b1-4)GlcNAc(b1-6)]GalNAc
# Procedure, shortened: as §1
# [27] = biological target: Gal(b1-4)GlcNAc(b1-3)Gal(b1-4)GlcNAc(b1-6)[Gal(b1-3)]GalNAc
# Procedure, shortened: as §1
# Gal6S(b1-4)GlcNAc6S = biological target: Gal6S(b1-4)GlcNAc6S
# Procedure, shortened: as §1
binder,measurement,setting,value
B1,glycan array binding signal (z-score),[1],0.001
same,glycan array binding signal (z-score),[2],1.36
same,glycan array binding signal (z-score),Fuc(a1-2)Gal(b1-4)GlcNAc,-0.154
same,glycan array binding signal (z-score),[3],0.037
same,glycan array binding signal (z-score),[4],-0.232
same,glycan array binding signal (z-score),[5],-0.164
same,glycan array binding signal (z-score),[6],0.218
same,glycan array binding signal (z-score),[7],-0.359
same,glycan array binding signal (z-score),[8],0.113
same,glycan array binding signal (z-score),[9],-0.306
same,glycan array binding signal (z-score),[10],0.063
same,glycan array binding signal (z-score),[11],-0.147
same,glycan array binding signal (z-score),[12],-0.259
same,glycan array binding signal (z-score),[13],0.213
same,glycan array binding signal (z-score),[14],0.015
same,glycan array binding signal (z-score),[15],-0.102
same,glycan array binding signal (z-score),[16],-0.358
same,glycan array binding signal (z-score),[17],-0.192
same,glycan array binding signal (z-score),[18],-0.16
same,glycan array binding signal (z-score),[19],-0.119
same,glycan array binding signal (z-score),Gal(b1-4)Glc6S,-0.213
same,glycan array binding signal (z-score),[20],-0.355
same,glycan array binding signal (z-score),[21],10.1
same,glycan array binding signal (z-score),[22],2.01
same,glycan array binding signal (z-score),[23],1.88
same,glycan array binding signal (z-score),[24],1.59
same,glycan array binding signal (z-score),[25],1.62
same,glycan array binding signal (z-score),[26],1.71
same,glycan array binding signal (z-score),[27],1.51
same,glycan array binding signal (z-score),Gal6S(b1-4)GlcNAc6S,-0.131
